Assay in all cases: NCI-60 one-dose screen, 48 h (100 = growth as untreated, 0 = no growth, -100 = all killed)
Holding throughout (conditions): 10 µM unless noted

For assay [1], the system named is SR leukemia.
Assay [2] relates to RPMI-8226 leukemia.
Assay [3] concerns OVCAR-8 ovarian.
Assay [4] has as its system OVCAR-5 ovarian.
Assay [5] concerns OVCAR-4 ovarian.
In assay [6] the test system is SK-OV-3 ovarian.
In assay [7] the test system is IGROV1 ovarian.
In assay [8] the test system is OVCAR-3 ovarian.
Assay [9] deals with HS 578T breast.
Assay [10] concerns NCI/ADR-RES ovarian.
The subject of assay [11] is T-47D breast.
The subject of assay [12] is BT-549 breast.
In assay [13] the test system is MDA-MB-435 melanoma.
Assay [14] deals with SW-620 colon.
Assay [15] has as its system MCF7 breast.
Assay [16] relates to HCT-116 colon.
Assay [17] relates to HCC-2998 colon.
For assay [18], the system named is KM12 colon.

About 83,000 compounds went through this panel and 20% of them were active in at least one assay; those are over-represented in the sample as a whole.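 Each cell line was grown in a 96-well plate and treated with one concentration of compound for 48 hours. Values below 10 were considered active.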 A number with no mark means an inactive call. The source made the active and inactive calls.

Consider `CSc1ncnc2c1ncn2C1CCCO1` (centres undefined), for which the growth in assay [1] was 113%; in assay [2] it was 104%; in assay [3], 109%; in assay [4], 98.3%; in assay [5], 95.1%; in assay [6] it was 104%. Besides, the growth in assay [7] was 120%; in assay [8] it was 120%; in assay [9] it was 103%; in assay [10], 101%; in assay [11] it was 107%; in assay [12], 102%. The growth in [13] was 101%; in [14], 116%; in assay [15], 104%; in [16], 101%; in [17], 113%; in assay [18], 110%.
For the molecule `COc1ccc2nc3cc(Cl)ccc3c(NCCNCC(O)CO)c2c1` (centres undefined), the growth in assay [1] was 6.64% (active); in assay [2] it was 20.6%; in assay [3], 23.3%; in assay [4], 30.7%; in assay [5] it was 30.5%; in assay [6] it was 32.4%. Further, the growth was 19.8% in assay [7]; 26.2% in [8]; 49.6% in assay [9]; 87.7% in assay [10]; 21.7% in assay [11]; 44.3% in assay [12]. For the same molecule, the growth in assay [13] is 28.3%; in assay [14], 15.2%; in assay [15], 9.17% (active); in assay [16], 9.6% (active); in assay [17], 44.8%; in [18] it was 20.7%.
For the molecule `CC#Cc1nc2ccccc2c(=O)[nH]1`, the growth in assay [1] was 39.4%; in assay [2], 2.5% (active); in [3] it was 42%; in assay [4] it was 76.4%; in [5] it was 18.4%; in [6], 112%. For the same molecule, the growth is 14% in assay [7]; 4.22% (active) in [8]; 58.7% in assay [9]; 55% in assay [10]; 67.3% in assay [11]; 20.4% in [12]. Besides, the growth is 25.6% in assay [13]; 40.8% in assay [14]; 23.5% in assay [15]; 41.1% in [16]; 13.7% in assay [17]; 41.1% in assay [18].
For the molecule `CN(CC(=O)N(Cc1ccc(C2CCCCC2)cc1)c1ccc(C(=O)NO)cc1)S(=O)(=O)c1c(F)c(F)c(F)c(F)c1F`, the growth in assay [1] was -4.55% (active); in [2], 62.8%; in [3] it was 49.8%; in assay [4] it was 104%; in [5], 84.4%; in assay [6], 111%. Further, the growth in assay [7] is 28.6%; in assay [8] it was 81.7%; in assay [9], 91.6%; in [10] it was 90.2%; in assay [11], 11.2%; in assay [12], 93%. Also, the growth is 99.1% in [13]; 20.1% in assay [14]; 24.9% in [15]; 75.6% in assay [16]; 84.2% in assay [17]; 99.4% in [18].
Consider `CCCCNc1ccc2c3c1cccc3c(=O)n1c3ccccc3nc21`, for which the growth is 15.6% in assay [1]; 80.5% in assay [2]; 106% in assay [3]; 110% in [4]; 85.8% in assay [5]; 96.4% in assay [6]. Also, the growth was 41.8% in [7]; 95.3% in assay [8]; 93.1% in assay [9]; 91.3% in [10]; 35.7% in assay [11]; 98.2% in [12]. The growth was 111% in assay [13]; 86.4% in assay [14]; 10.3% in assay [15]; 86.7% in assay [16]; 74% in assay [17]; 77.7% in assay [18].
In the case of `COc1ccccc1/C=C(/C(=O)c1ccccc1)c1ccccc1`, the growth is 94.7% in [1]; 96.9% in assay [2]; 87.7% in assay [3]; 128% in assay [4]; 94.2% in assay [5]; 103% in assay [6]. Also, the growth in assay [7] was 96.7%; in assay [8], 102%; in assay [9], 100%; in [10] it was 92.1%; in [11], 103%; in [12], 92.4%. For the same molecule, the growth is 107% in [13]; 101% in [14]; 110% in assay [15]; 83.5% in assay [16]; 107% in assay [17]; 98.1% in assay [18].
In the case of `CC[C@H](Nc1ncnc(N)c1C(N)=O)c1nc2cccc(NCc3ccc(C(=O)NO)cc3)c2c(=O)n1-c1ccccc1`, the growth in assay [1] is 12%; in assay [2], 51%; in assay [3] it was 69.4%; in assay [4], 95.5%; in [5] it was 99%; in assay [6] it was 91.9%. Also, the growth was 71% in assay [7]; 73.1% in assay [8]; 69.7% in assay [9]; 106% in [10]; 42.1% in assay [11]; 88.6% in assay [12]. Further, the growth in assay [13] was 81.8%; in [14] it was 66.8%; in assay [15], 82.8%; in assay [16] it was 67%; in assay [17], 86.1%; in [18] it was 89.6%.
For `C[C@]12C[C@@H](c3ccoc3)OC(=O)[C@@H]1CC[C@]1(C)[C@@H]2CC[C@@H](O)[C@]1(C)O`, the growth in assay [1] was 74.5%; in assay [2], 101%; in assay [3], 104%; in assay [4], 137%; in [5], 128%; in assay [6], 105%. In addition, the growth in assay [7] is 102%; in [8] it was 112%; in assay [9], 81.1%; in assay [10], 104%; in [11], 82.6%; in assay [12] it was 106%. For the same molecule, the growth is 57.4% in assay [13]; 63.2% in assay [14]; 108% in [15]; 90.5% in assay [16]; 95.8% in assay [17]; 102% in assay [18].

The record behind these values is PubChem BioAssay (NCI).
